Screens (PubChem)
An excerpt weighted towards active compounds, which were near 4.5% of everything screened.
Jurkat NFkB inh: inhibitors of the PMA/ionomycin-induced NF-kB reporter in Jurkat cells | hit rate 0.53% among 330,000 | AID 435003 | PMA/ionomycin-induced NF-kB luciferase reporter, luminescence | inhibition, % at 4 µM; in the data active = inhibition above about 50%
CSC inhib: cancer stem cell inhibition. cancer stem cell-like cells viability, luminescence. inhibition, % at 7.5 µM. hit rate 1.1% among 300,000. AID 2717; in the data active = inhibition above about 75%; inconclusive = no clear call, values can overlap the other calls; tested in HMLE shEcad cells
aSyn UTR inh: MLPCN primary screen, SNCA 5' untranslated region; AID 1813; inhibition, % (tested at 7.5 µM); hit rate 0.82% among 300,000; alpha-synuclein 5'UTR reporter, inhibitor activity; in the data active = inhibition above about 60%; inconclusive = no clear call, values can overlap the other calls;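 also: H4 neuroglioblastoma cells stably carrying SNCA 5'UTR luciferase fusion; 0% = DMSO wells and 100% = positive control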
Gli-Sufu antag: antagonists of Gli-Sufu signaling. Sufu-KO-LIGHT fibroblasts, Gli luciferase reporter luminescence. inhibition, % at 5 µM. hit rate 0.74% among 340,000;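 active = inhibition above about 55%, limit read from the data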;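 also: 0% = DMSO-treated cells and 100% = wells with medium but no cells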
697 NFkB inh: inhibitors of the PMA/ionomycin-induced NF-kB reporter in 697 B cells; inhibition, % at 4 µM; 697 B-cell NF-kB luciferase reporter, 16 h; hit rate 0.33% among 330,000; in the data active = inhibition above about 35%
Mdm2-MdmX inh: disrupts the human Mdm2-MdmX interaction | O15151+Q00987 | SaOS-2 split-luciferase Mdm2/MdmX complementation, luminescence | inhibition, % at 8 µM | hit rate 3% among 330,000 | AID 485346;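 active = inhibition of at least 50% at 8 µM in the primary screen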
Target sequence (O15151 whole entry, looked up): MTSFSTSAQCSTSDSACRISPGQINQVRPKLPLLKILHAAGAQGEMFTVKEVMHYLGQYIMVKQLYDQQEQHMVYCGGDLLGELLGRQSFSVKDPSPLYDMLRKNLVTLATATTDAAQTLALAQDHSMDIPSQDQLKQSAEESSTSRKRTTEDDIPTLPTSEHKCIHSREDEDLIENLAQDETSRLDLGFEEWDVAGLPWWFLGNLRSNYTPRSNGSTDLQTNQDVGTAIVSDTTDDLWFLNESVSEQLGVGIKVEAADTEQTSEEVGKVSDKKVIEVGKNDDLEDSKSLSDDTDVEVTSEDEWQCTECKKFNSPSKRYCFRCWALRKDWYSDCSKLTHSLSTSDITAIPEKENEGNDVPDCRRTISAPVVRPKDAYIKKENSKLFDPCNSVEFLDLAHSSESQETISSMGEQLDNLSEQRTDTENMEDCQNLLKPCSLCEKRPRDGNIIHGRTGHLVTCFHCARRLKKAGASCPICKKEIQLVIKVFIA
Target sequence (Q00987 whole entry, looked up): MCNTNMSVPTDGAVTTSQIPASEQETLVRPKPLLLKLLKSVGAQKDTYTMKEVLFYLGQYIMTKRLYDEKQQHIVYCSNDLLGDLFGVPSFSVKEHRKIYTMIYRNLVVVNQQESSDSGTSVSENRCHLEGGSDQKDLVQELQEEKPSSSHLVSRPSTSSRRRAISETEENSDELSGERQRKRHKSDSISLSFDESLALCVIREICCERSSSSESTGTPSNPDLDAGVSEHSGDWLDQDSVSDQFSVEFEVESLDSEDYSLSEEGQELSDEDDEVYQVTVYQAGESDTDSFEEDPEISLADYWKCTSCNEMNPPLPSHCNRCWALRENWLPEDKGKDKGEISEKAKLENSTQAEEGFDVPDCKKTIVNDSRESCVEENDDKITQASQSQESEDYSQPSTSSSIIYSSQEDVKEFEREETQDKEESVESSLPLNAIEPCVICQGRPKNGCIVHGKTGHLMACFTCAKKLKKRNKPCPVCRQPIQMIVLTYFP
697 NFkB conf: inhibitors of the PMA/ionomycin-induced NF-kB reporter in 697 B cells, retest. shares compounds with 697 NFkB inh. 697 B-cell NF-kB luciferase, 16 h. inhibition, % at 4 µM. hit rate 35% among 2,000; in the data active = inhibition mostly above about 28%, no sharp cut-off; inactive = mostly below about 22%
* = called active by the depositor.

`COc1cc(OC)cc(C(=O)N[C@H](C(=O)OCC(=O)Nc2ccc3c(c2)OCO3)C(C)C)c1` gave Jurkat NFkB inh 4, CSC inhib -7, Gli-Sufu antag 6, 697 NFkB inh 17 and Mdm2-MdmX inh 14.
`Cc1[nH]c2ccc(C(=O)N3CCN(c4ccccc4Cl)CC3)cc2c1C` gave Jurkat NFkB inh 8, CSC inhib 51, aSyn UTR inh -5, Gli-Sufu antag -4, 697 NFkB inh -12 and Mdm2-MdmX inh 28.
Cc1ccc(CNc2nc3ccccc3s2)s1 was read as Jurkat NFkB inh -108, CSC inhib 23, aSyn UTR inh 78*, Gli-Sufu antag -95, 697 NFkB inh -265, Mdm2-MdmX inh -91 and 697 NFkB conf -293.
For COc1cc(-c2noc(C)c2/C=C/c2ccc(C(=O)O)cc2)cc(OC)c1OC the results were Jurkat NFkB inh -20, CSC inhib 42, aSyn UTR inh 7, Gli-Sufu antag -16, 697 NFkB inh 37*, Mdm2-MdmX inh -29 and 697 NFkB conf 26.
`COc1ccc(NC(=O)Nc2ccc([N+](=O)[O-])cc2)cn1` gave Jurkat NFkB inh -25, CSC inhib -7, aSyn UTR inh -102, Gli-Sufu antag -44, 697 NFkB inh -36 and Mdm2-MdmX inh -12.
`COc1ccccc1C(=O)NCCc1nc2ccccc2[nH]1` gave Jurkat NFkB inh 7, CSC inhib -9, aSyn UTR inh 5, Gli-Sufu antag 22, 697 NFkB inh 17 and Mdm2-MdmX inh 20.
For COc1ccc(C(=O)Nc2ccc(OC)c([N+](=O)[O-])c2)cc1Br the results were Jurkat NFkB inh 7, CSC inhib -5, aSyn UTR inh 2, Gli-Sufu antag 12, 697 NFkB inh 39*, Mdm2-MdmX inh 1 and 697 NFkB conf 35*.
`CC(C)CNC(=O)[C@H]1N2C(=O)c3ccccc3C2SC1(C)C` (stereo partly drawn) gave Jurkat NFkB inh 9, CSC inhib -9, aSyn UTR inh 3, 697 NFkB inh 4 and Mdm2-MdmX inh -13.
CCCC(=O)Nc1sc2c(c1C#N)CCCCC2 was read as Jurkat NFkB inh -63, CSC inhib -5, aSyn UTR inh -167, Gli-Sufu antag -8, 697 NFkB inh -64 and Mdm2-MdmX inh -57.
COc1cc2c(cc1OC)-c1cc(N3CCc4ccccc43)nc(=O)n1CC2 was read as Jurkat NFkB inh -11, CSC inhib 5, aSyn UTR inh -13, Gli-Sufu antag 1, 697 NFkB inh 35*, Mdm2-MdmX inh 23 and 697 NFkB conf 19.
`COC(=O)c1ccc(CN2CCCC(CO)(Cc3ccccc3F)C2)cc1` (stereo not drawn) gave Jurkat NFkB inh 10, CSC inhib 11, aSyn UTR inh 11, Gli-Sufu antag 13, 697 NFkB inh -1 and Mdm2-MdmX inh -8.
Cc1ccc(NC(=O)C2CCC(CNc3c(N4CCC(C)CC4)c(=O)c3=O)CC2)cc1F (stereo not drawn) was read as Jurkat NFkB inh 32, CSC inhib -1, aSyn UTR inh inconclusive, Gli-Sufu antag 30, 697 NFkB inh 47*, Mdm2-MdmX inh 14 and 697 NFkB conf 33*.
`COc1ccc(-c2cc3ccccc3oc2=O)cc1NC(=O)c1ccc([N+](=O)[O-])o1` gave Jurkat NFkB inh -13, aSyn UTR inh -240, Gli-Sufu antag -17, 697 NFkB inh -29 and Mdm2-MdmX inh 6.
Cc1cn(-c2cc(C(=O)Nc3ccc(C)c(NC(=O)C(=O)c4c[nH]c5ccccc45)c3)cc(C(F)(F)F)c2)cn1 was read as Jurkat NFkB inh 9, CSC inhib 131*, aSyn UTR inh 66*, Gli-Sufu antag 4, 697 NFkB inh 37*, Mdm2-MdmX inh 46 and 697 NFkB conf -20.
For CC(=O)O[C@H]1CC[C@]2(C)[C@H]3CC=C4[C@@H]5[C@@H](C)[C@H](C)CC[C@]5(C(=O)O)CC[C@@]4(C)[C@]3(C)CC[C@H]2C1(C)C the results were Jurkat NFkB inh 17, CSC inhib -16, aSyn UTR inh 15, 697 NFkB inh -28 and Mdm2-MdmX inh 35.
`O=C(NCCCCc1ccccc1)c1ccccc1` gave Jurkat NFkB inh -19, CSC inhib -16, aSyn UTR inh 11, Gli-Sufu antag -5, 697 NFkB inh -13 and Mdm2-MdmX inh -23.
`CN1CCN(C(=O)c2cc([N+](=O)[O-])ccc2Cl)CC1` gave Jurkat NFkB inh 2, CSC inhib -5, aSyn UTR inh -6, Gli-Sufu antag 5, 697 NFkB inh -5 and Mdm2-MdmX inh 4.
Screening Cc1c(OCc2ccc(C(=O)O)cc2)ccc2c(-c3ccccc3)cc(=O)oc12 returned Jurkat NFkB inh 5, CSC inhib 10, aSyn UTR inh -3, Gli-Sufu antag 3, 697 NFkB inh 37*, Mdm2-MdmX inh 19 and 697 NFkB conf 7.
For Cc1ccc(NS(=O)(=O)c2ccc(Br)s2)cc1S(=O)(=O)N1CCOCC1 the results were Jurkat NFkB inh -9, CSC inhib 7, aSyn UTR inh -9, Gli-Sufu antag 4, 697 NFkB inh 46*, Mdm2-MdmX inh 13 and 697 NFkB conf -8.
O=C(c1ccncc1)N1CCCC(N2CCN(c3cccc(C(F)(F)F)c3)CC2)C1 (stereo not drawn) was read as Jurkat NFkB inh -4, CSC inhib 34, aSyn UTR inh 18, Gli-Sufu antag 12, 697 NFkB inh -26 and Mdm2-MdmX inh 7.
Screening CC(C)C(=O)Nc1cc(=O)[nH]c2ncnn12 returned Jurkat NFkB inh 19, CSC inhib 2, aSyn UTR inh -20, Gli-Sufu antag -23, 697 NFkB inh 8 and Mdm2-MdmX inh 15.
`CCS(=O)(=O)c1ccc(C=NNc2nc3ccccc3o2)cc1` gave Gli-Sufu antag -90.
Cc1nc(N2CCC(C)CC2)c2c(C)c(C(=O)O)sc2n1 was read as Jurkat NFkB inh 5, CSC inhib 9, aSyn UTR inh 20, Gli-Sufu antag -6, 697 NFkB inh 35*, Mdm2-MdmX inh -23 and 697 NFkB conf 20.
Screening COc1ccc(CC(=O)Nc2cccc(S(=O)(=O)N3CCOCC3)c2)cc1OC returned Jurkat NFkB inh 21, Gli-Sufu antag -7, 697 NFkB inh -27 and Mdm2-MdmX inh 13.
For CCOC(=O)C(C)NC(=O)c1cn(-c2ccc(OC)cc2)c(=O)c2ccccc12 (stereo not drawn) the results were Jurkat NFkB inh -28, CSC inhib -12, aSyn UTR inh 13, Gli-Sufu antag 16, 697 NFkB inh 4 and Mdm2-MdmX inh 20.
For CCN(CC)P(=O)(Nc1ccc(C)cc1Br)c1ccc(N(C)C)cc1NC(=O)c1ccco1 (stereo not drawn) the results were Jurkat NFkB inh -5, CSC inhib 67, aSyn UTR inh -43, Gli-Sufu antag 13, 697 NFkB inh 15 and Mdm2-MdmX inh 15.
